Reference: PubChem BioAssay (NCI)
About 83,000 compounds went through this panel and 20% of them were active in at least one assay; those are over-represented in the sample as a whole.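 Cell lines were cultured in 96-well plates, exposed to a single compound concentration, and assessed for percent growth 48 hours later.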 Values without a mark were called inactive. Active and inactive are the calls of the source. How the source made its calls: active means growth percent below 10; inactive means the rest.

Tests used:
Test in all cases: NCI-60 one-dose screen, 48 h (100 = growth as untreated, 0 = no growth, -100 = all killed)
[1] = tested on: HCT-15 colon; conditions: 10 µM unless noted
[2] = tested on: HT29 colon; conditions: 10 µM unless noted
[3] = tested on: SNB-75 CNS; conditions: 10 µM unless noted
[4] = tested on: SNB-19 CNS; conditions: 10 µM unless noted
[5] = tested on: U251 CNS; conditions: 10 µM unless noted
[6] = tested on: PC-3 prostate; conditions: 10 µM unless noted
[7] = tested on: SK-MEL-5 melanoma; conditions: 10 µM unless noted
[8] = tested on: UACC-62 melanoma; conditions: 10 µM unless noted
[9] = tested on: LOX IMVI melanoma; conditions: 10 µM unless noted
[10] = tested on: SK-MEL-28 melanoma; conditions: 10 µM unless noted
[11] = tested on: SK-MEL-2 melanoma; conditions: 10 µM unless noted
[12] = tested on: EKVX NSCLC; conditions: 10 µM unless noted
[13] = tested on: SN12C renal; conditions: 10 µM unless noted
[14] = tested on: UO-31 renal; conditions: 10 µM unless noted
[15] = tested on: TK-10 renal; conditions: 10 µM unless noted
[16] = tested on: CAKI-1 renal; conditions: 10 µM
[17] = tested on: A498 renal; conditions: 10 µM unless noted
[18] = tested on: CCRF-CEM leukemia; conditions: 10 µM unless noted
[19] = tested on: MOLT-4 leukemia; conditions: 10 µM unless noted
[20] = tested on: ACHN renal; conditions: 10 µM unless noted

SMILES: CC(NCCC(c1ccccc1)c1ccccc1)c1ccccc1 (stereo unspecified)
- growth [1]: 75%
- growth [2]: 13.1%
- growth [3]: 87.3%
- growth [4]: 90.7%
- growth [5]: 61.1%
- growth [6]: 48%
- growth [7]: 85.8%
- growth [8]: 93.3%
- growth [9]: 74.6%
- growth [10]: 75.5%
- growth [11]: 79%
- growth [12]: 44.1%
- growth [13]: 86.4%
- growth [14]: 32.6%
- growth [15]: 57.5%
- growth [16]: 42.3%
- growth [17]: 63.8%
- growth [18]: 48%
- growth [19]: 17.8%

SMILES: COc1ccc(-c2c(C#N)cnc(N)c2-c2nc3cc(C)c(C)cc3[nH]2)cc1
- growth [1]: 60.3%
- growth [2]: 37.3%
- growth [3]: 84.2%
- growth [4]: 67.6%
- growth [5]: 1.05% (active)
- growth [6]: 57.8%
- growth [7]: 32.2%
- growth [8]: 56.1%
- growth [9]: 59.6%
- growth [10]: 77%
- growth [11]: 41.4%
- growth [12]: 63%
- growth [13]: 80.7%
- growth [14]: 83.9%
- growth [15]: 48.6%
- growth [20]: 53.2%
- growth [17]: 82.9%
- growth [19]: 104%

SMILES: COc1ccc(C[C@H](N)C(=O)N[C@@H]2[C@@H](CO)OC(n3cnc4c(N(C)C)ncnc43)[C@@H]2O)cc1 (stereo partly specified)
- growth [1]: 71.6%
- growth [2]: -63.8% (active)
- growth [3]: -40.7% (active)
- growth [4]: -4.27% (active)
- growth [5]: -91.6% (active)
- growth [6]: -6.6% (active)
- growth [7]: -96.6% (active)
- growth [8]: -81.3% (active)
- growth [9]: -61.9% (active)
- growth [10]: -64.4% (active)
- growth [11]: -74.4% (active)
- growth [12]: -47.2% (active)
- growth [13]: -13.3% (active)
- growth [14]: 16.2%
- growth [15]: -75.7% (active)
- growth [16]: 42.8%
- growth [17]: -65.6% (active)
- growth [18]: -3.9% (active)

SMILES: COc1ccc(/C=C/C(=O)c2ccc(-n3cc(CN4CCN(c5cc6c(cc5F)c(=O)c(C(=O)O)cn6C5CC5)CC4)nn3)cc2)cc1OC
- growth [1]: 33.8%
- growth [2]: 4.76% (active)
- growth [3]: 65.5%
- growth [4]: 44.7%
- growth [5]: 10.6%
- growth [6]: 9.95% (active)
- growth [7]: 50.9%
- growth [8]: 54.1%
- growth [9]: -1.51% (active)
- growth [10]: 34.6%
- growth [11]: 97.4%
- growth [12]: 80%
- growth [13]: 14.9%
- growth [14]: 43.5%
- growth [15]: 80%
- growth [16]: 60%
- growth [17]: 54.4%
- growth [18]: 3.05% (active)
- growth [19]: 10.5%

SMILES: CC(/C=C/C=C(\C)[C@H](O)[C@H](C)C(=O)O[C@H]1C[C@H](C)C=C2C=C[C@@]3(C)O[C@@H](O)CC(=O)[C@]3(C)[C@H]21)=C\C=C\C(=O)O
- growth [1]: 17.3%
- growth [2]: 0.326% (active)
- growth [3]: -14.2% (active)
- growth [4]: -0.761% (active)
- growth [5]: -3.9% (active)
- growth [6]: 7.61% (active)
- growth [7]: -69% (active)
- growth [8]: -32% (active)
- growth [9]: 6.81% (active)
- growth [10]: -0.848% (active)
- growth [11]: -46.9% (active)
- growth [12]: -0.933% (active)
- growth [13]: 3.38% (active)
- growth [14]: 18.8%
- growth [15]: 15.5%
- growth [17]: -38.9% (active)
- growth [18]: 8.62% (active)

SMILES: CC(C)NCC(O)COc1ccc(CC(N)=O)cc1 (stereo unspecified)
- growth [1]: 99.3%
- growth [2]: 103%
- growth [3]: 99%
- growth [4]: 106%
- growth [5]: 101%
- growth [6]: 92.5%
- growth [7]: 94.9%
- growth [8]: 107%
- growth [9]: 98.1%
- growth [10]: 103%
- growth [11]: 105%
- growth [12]: 101%
- growth [13]: 104%
- growth [14]: 83.5%
- growth [15]: 105%
- growth [16]: 94.1%
- growth [17]: 92.9%
- growth [18]: 100%
- growth [19]: 107%

SMILES: O=C(Nc1ccc(F)cc1)Nc1ccc(Br)c(C(F)(F)F)c1
- growth [1]: 8.12% (active)
- growth [2]: 6.61% (active)
- growth [3]: 22.2%
- growth [4]: 19.8%
- growth [5]: 11.6%
- growth [6]: 4.68% (active)
- growth [7]: 4.53% (active)
- growth [8]: 21.7%
- growth [9]: -16.7% (active)
- growth [10]: 20.8%
- growth [11]: -11.1% (active)
- growth [12]: 7.24% (active)
- growth [13]: 11.3%
- growth [14]: 7.01% (active)
- growth [15]: 10.4%
- growth [20]: 2.25% (active)
- growth [17]: 4.62% (active)
- growth [19]: 12.8%

SMILES: COc1ccc(/C=N/C2=NNC(C)(c3ccccc3O)N2C(Cc2c[nH]c3ccccc23)C(=O)O)cc1 (stereo unspecified)
- growth [1]: 39.7%
- growth [2]: 5.86% (active)
- growth [3]: 32.5%
- growth [4]: 27.8%
- growth [5]: 21%
- growth [6]: 23.8%
- growth [7]: -78.3% (active)
- growth [8]: 17.7%
- growth [9]: 19.2%
- growth [10]: 33.5%
- growth [11]: 20.2%
- growth [12]: 27.5%
- growth [13]: 34.4%
- growth [14]: 32.1%
- growth [15]: 70.4%
- growth [20]: 46.5%
- growth [17]: 46.5%
- growth [19]: 14.4%

SMILES: Cc1cc[n+](CCCC[n+]2ccc(C)cc2)cc1
- growth [1]: 93%
- growth [2]: 113%
- growth [3]: 106%
- growth [4]: 107%
- growth [5]: 102%
- growth [6]: 88.7%
- growth [7]: 99.2%
- growth [8]: 97.5%
- growth [9]: 94.4%
- growth [10]: 105%
- growth [11]: 124%
- growth [12]: 97.2%
- growth [13]: 97.4%
- growth [14]: 96%
- growth [15]: 107%
- growth [20]: 104%
- growth [17]: 121%
- growth [19]: 91.1%

SMILES: COC(=O)Nc1nc2ccc(Sc3ccccc3)cc2[nH]1
- growth [1]: 13.8%
- growth [2]: 4.14% (active)
- growth [3]: 21.7%
- growth [4]: 31.3%
- growth [5]: 17%
- growth [6]: 26.6%
- growth [7]: 8.9% (active)
- growth [8]: 35.9%
- growth [9]: 19.3%
- growth [10]: 48.9%
- growth [11]: 53%
- growth [12]: 57.1%
- growth [13]: 44.6%
- growth [14]: 34.6%
- growth [15]: 65.6%
- growth [16]: 39.1%
- growth [17]: 13.9%
- growth [18]: 10.7%
- growth [19]: 14.6%

SMILES: CCC1S/C(=N\N=C(/C)c2ccco2)N(c2ccccc2)C1=O (stereo unspecified)
- growth [1]: 118%
- growth [2]: 86.8%
- growth [3]: 103%
- growth [4]: 104%
- growth [5]: 104%
- growth [6]: 76.6%
- growth [7]: 146%
- growth [8]: 92%
- growth [9]: 99.5%
- growth [10]: 108%
- growth [11]: 112%
- growth [12]: 109%
- growth [13]: 141%
- growth [14]: 94.8%
- growth [15]: 79.4%
- growth [20]: 110%
- growth [17]: 160%
- growth [19]: 78.7%

SMILES: COc1cc2c(cc1OCCCCC(=O)Nc1ccc(-c3nc4ccccc4s3)cc1)N=C[C@@H]1CCCN1C2=O
- growth [1]: 10.6%
- growth [2]: -9.12% (active)
- growth [3]: -67.7% (active)
- growth [4]: 14.1%
- growth [5]: 7.5% (active)
- growth [6]: -4.92% (active)
- growth [7]: -99.3% (active)
- growth [8]: -70.9% (active)
- growth [9]: 1.99% (active)
- growth [10]: -44% (active)
- growth [11]: -2.21% (active)
- growth [12]: 2.66% (active)
- growth [13]: 15.3%
- growth [14]: -31.6% (active)
- growth [15]: -0.417% (active)
- growth [20]: 1.84% (active)
- growth [17]: -79.3% (active)
- growth [19]: -31.7% (active)

SMILES: Oc1ccc(Cl)cc1Sc1cc(Cl)ccc1O
- growth [1]: 92.9%
- growth [2]: 102%
- growth [3]: 63.4%
- growth [4]: 95.1%
- growth [5]: 93.9%
- growth [6]: 89.6%
- growth [7]: -14.2% (active)
- growth [8]: 58.8%
- growth [9]: 88.1%
- growth [10]: 52.5%
- growth [11]: 94.1%
- growth [12]: 103%
- growth [13]: 86.3%
- growth [14]: 74.6%
- growth [15]: 104%
- growth [20]: 90.1%
- growth [18]: 96.7%
- growth [19]: 80.9%

SMILES: Cc1ccc(N(CC2=NCCN2)c2cccc(O)c2)cc1
- growth [1]: 102%
- growth [2]: 107%
- growth [3]: 84.9%
- growth [4]: 103%
- growth [5]: 88.8%
- growth [6]: 92.1%
- growth [7]: 99.2%
- growth [8]: 105%
- growth [9]: 95%
- growth [10]: 108%
- growth [11]: 107%
- growth [12]: 90.2%
- growth [13]: 94.6%
- growth [14]: 79.7%
- growth [15]: 102%
- growth [16]: 90%
- growth [17]: 93.8%
- growth [18]: 98.5%
- growth [19]: 97.7%

SMILES: Cc1cn([C@]2(CF)O[C@H](CO)C2C)c(=O)[nH]c1=O (stereo partly specified)
- growth [1]: 112%
- growth [2]: 112%
- growth [3]: 116%
- growth [4]: 118%
- growth [5]: 103%
- growth [6]: 117%
- growth [7]: 89.4%
- growth [8]: 122%
- growth [9]: 97.9%
- growth [10]: 121%
- growth [11]: 98.3%
- growth [12]: 106%
- growth [13]: 125%
- growth [14]: 109%
- growth [15]: 109%
- growth [20]: 112%
- growth [17]: 115%
- growth [19]: 94%

SMILES: CCN(CC)CC(=O)Nc1c(C)cccc1C
- growth [1]: 98.1%
- growth [2]: 111%
- growth [3]: 95.5%
- growth [4]: 106%
- growth [5]: 106%
- growth [6]: 100%
- growth [7]: 93.2%
- growth [8]: 105%
- growth [9]: 100%
- growth [10]: 110%
- growth [11]: 104%
- growth [12]: 85.2%
- growth [13]: 98.8%
- growth [14]: 83.2%
- growth [15]: 116%
- growth [16]: 94.3%
- growth [17]: 102%
- growth [18]: 103%
- growth [19]: 104%

SMILES: c1ccc(OCC[P+](c2ccccc2)(c2ccccc2)c2ccccc2)cc1
- growth [1]: 78%
- growth [2]: 13%
- growth [3]: 16.5%
- growth [4]: 21.5%
- growth [5]: 14.8%
- growth [6]: 11.8%
- growth [7]: -40.1% (active)
- growth [8]: 8.25% (active)
- growth [9]: 2.69% (active)
- growth [10]: 26.1%
- growth [11]: -16.2% (active)
- growth [12]: 26.3%
- growth [13]: 29.8%
- growth [14]: 63.5%
- growth [15]: 40.2%
- growth [20]: 60.5%
- growth [17]: 74.2%
- growth [19]: 34.8%
